Experimental findings from PubChem BioAssay (Tox21) are described below.

The nature of assay [1]: qHTS assay to identify small molecule agonists of the estrogen related receptor (ERR) signaling pathway (AID 1224820; active = well fitted curve in the direction sought with a large enough effect in the repeat runs; an effect the other way counts as inactive or inconclusive; also: potency is read from the fitted curve at half-maximal effect; as to activation: % is scaled to controls: 0 for no effect and ±100 for the full control effect). The method, boiled down: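 Quantitative HTS of the LOPAC library used NTP ERR reporter cells treated 18 h at 37 C. Signal is luminescence after One-Glo addition and a 30 min room-temperature incubation.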
The subject of assay [2] is estrogen-related receptor alpha (ERRalpha) with PGC-1alpha coactivator, human. The experiment in a line: qHTS assay to identify small molecule antagonists of the estrogen related receptor signaling pathway with the pleiotropic PPARgamma coactivator (PGC) (AID 1224821).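 Also: % is scaled to controls: 0 for no effect and ±100 for the full control effect; lower luminescence signal means antagonism of PGC/ERR signalling; nearly all actives have a fitted effect of over 50% in size.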 The method in brief: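 Quantitative HTS for antagonism: PGC/ERR cells received compounds after 6 h attachment and were incubated 18 h at 37 C, with luminescence (One-Glo) as the endpoint.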
In general terms: Quantitative high-throughput screening tests each substance at several concentrations.

The nature of assay [3]: qHTS assay to identify small molecule antagonists of the estrogen related receptor signaling pathway with the pleiotropic PPARgamma coactivator (PGC) cell viability counter screen (AID 1224822; active = well fitted curve in the direction sought with a large enough effect in the repeat runs; an effect the other way counts as inactive or inconclusive;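 also: viability read after 17.5 h compound exposure; % is scaled to controls: 0 for no effect and ±100 for the full control effect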). The method, boiled down:
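Seed PGC/ERR cells (2,000/well); incubate 6 h at 37 C/5% CO2; pin-transfer compounds in DMSO; incubate 17.5 h at 37 C; add CellTiter-Fluor; after 30 min read fluorescence.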

Assay [4] can be described thus: qHTS assay to identify small molecule agonists of the estrogen related receptor signaling pathway with the pleiotropic PPARgamma coactivator (PGC) (AID 1224823; active = well fitted curve in the direction sought with a large enough effect in the repeat runs; an effect the other way counts as inactive or inconclusive; also: % is scaled to controls: 0 for no effect and ±100 for the full control effect). The method in brief:
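Cell-based luciferase assay in the NTP-supplied PGC/ERR line, 2,000 cells/well; 18 h compound exposure at 37 C, luminescence after One-Glo.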

Assay [5] can be described thus: qHTS assay to identify small molecule agonists of H2AX (AID 1224845; active = well fitted activation curve with a large enough effect in the signal ratio in the repeat runs, not every such curve was filed as active; the % refers to the signal ratio; also: % is scaled to controls: 0 for no effect and ±100 for the full control effect). The method, boiled down: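 Phospho-H2AX Ser139 measured by HTRF (ex 320 nm; em 665 and 620 nm) after 24 hr antibody incubation. Compounds, 15 concentrations, 0.76% DMSO, were applied to CHO-K1 cells for 3hr at 37C before lysis.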
Assay [6] in a line: qHTS assay for small molecule agonists of the p53 signaling pathway (AID 651631). Also: % is scaled to controls: 0 for no effect and ±100 for the full control effect; nearly all actives have a fitted effect of over 15% in size. The method, boiled down: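 HCT-116 p53RE-bla reporter line, 16 h compound treatment at 37 °C, then fluorescence after 2 h with B/G FRET substrate.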
Assay [7] addresses Aromatase (Homo sapiens) (UniProt P11511). In words: qHTS assay to identify aromatase inhibitors (AID 743083; active = well fitted curve in the direction sought with a large enough effect in the repeat runs; an effect the other way counts as inactive or inconclusive; also: potency is read from the fitted curve at half-maximal effect; nearly all actives have a fitted effect of over 55% in size).
Assay [8] is described as follows: qHTS assay to identify small molecule agonists of the estrogen related receptor signaling pathway with the pleiotropic PPARgamma coactivator (PGC) from Tox21 10K library (AID 1224842; active = well fitted curve in the direction sought with a large enough effect in the repeat runs; an effect the other way counts as inactive or inconclusive; also: potency is read from the fitted curve at half-maximal effect; nearly all actives have a fitted effect of over 15% in size). The method in brief: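 Luminescence from One-Glo (30 min, room temperature) measured after PGC/ERR cells had 18 h at 37 C with pinned compound (23 nL in DMSO). Cells had been seeded at 2,000 per well and pre-incubated 6 h.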

Assay [9] is described as follows: qHTS assay to identify small molecule agonists of the estrogen related receptor (ERR) signaling pathway from Tox21 library (AID 1224849). Also: % is scaled to controls: 0 for no effect and ±100 for the full control effect; nearly all actives have a fitted effect of over 15% in size. Particulars: ERR reporter cell line, ONE-Glo luciferase, 18 h; at 92.4 µM (top of the series) unless noted. The method in brief:
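Agonist signal is luciferase luminescence from an ERR reporter cell line treated 18 h at 37 C with DMSO-dissolved compounds, read 30 min after ONE-Glo addition at room temperature.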

Assay [10] can be described thus: Caspase-3/7 induction in HepG2 cells by small molecules, qHTS assay (AID 1346978; active = well fitted curve in the direction sought with a large enough effect in the repeat runs; an effect the other way counts as inactive or inconclusive; also: % is scaled to controls: 0 for no effect and ±100 for the full control effect; nearly all actives have a fitted effect of over 15% in size). The method, boiled down:
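Caspase-3/7 induction was measured by Caspase-Glo 3/7 luminescence (30 min, room temperature) after a 17 hr compound exposure of wild-type HepG2 cells seeded at 2,000 per well and pre-incubated 5 hr.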

Assay [11] has as its target Acetylcholinesterase (Homo sapiens) (UniProt P22303). In words: Acetylcholinesterase (AChE) small molecule antagonists: colormetric cell-based qHTS assay (AID 1347395). Also: nearly all actives have a fitted effect of over 30% in size. Also: potency is read from the fitted curve at half-maximal effect. The method, boiled down: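 Endogenous AChE of human neuroblastoma SH-SY5Y cells was measured with an Ellman-type DTNB/acetylthiocholine mix. Compound pretreatment lasted 30 min at 37 C; substrate reaction ran 90 min at 37 C.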

Assay [12] shares this target. The experiment in a line: Acetylcholinesterase (AChE) small molecule antagonists: enzyme-based qHTS assay (AID 1347397). Also: % is scaled to controls: 0 for no effect and ±100 for the full control effect; nearly all actives have a fitted effect of over 55% in size. Particulars: Potency: AChE enzyme activity inhibition; outcome: AChE enzyme activity inhibition. The method in brief:
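Absorbance-based detection of thiocholine with DTNB served as the read-out. Recombinant human AChE was exposed to compound for 30 min at RT before a 10 min RT incubation with acetylthiocholine.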

Assay [13] shares this target. In words: Acetylcholinesterase (AChE) small molecule antagonists: fluorescence cell-based qHTS assay (AID 1347398). Also: % is scaled to controls: 0 for no effect and ±100 for the full control effect; nearly all actives have a fitted effect of over 50% in size. Particulars: Potency: AChE activity; outcome: AChE activity. The method, boiled down: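 Fluorimetric cell-based assay: intact SH-SY5Y cells, 30 min compound preincubation at 37 C, acetylthiocholine substrate with thiol probe Thiolite Green, 40 min RT development, fluorescence 490/520 nm.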

The target is the same in assay [14]. The experiment in a line: Acetylcholinesterase (AChE) small molecule antagonists: enzyme-based qHTS assay with human liver microsomes (AID 1347399). Also: % is scaled to controls: 0 for no effect and ±100 for the full control effect; nearly all actives have a fitted effect of over 60% in size. Particulars: Potency: qHTS inhibition; outcome: qHTS inhibition. The method, boiled down: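 Recombinant human AChE (50 mU/mL in the enzyme mix) and human liver microsomes (0.25 mg/mL final) were preincubated with compound and NADPH (0.25 mg/mL final) for 30 min at 37 C. Acetylthiocholine/DTNB was then added; thiocholine was read colorimetrically after 10 min at room temperature.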

Records with an inconclusive call do not appear. The source holds several records for some structures; these can differ, active in one and inactive in another. Active and inactive are the calls of the source. Unless noted, calls follow the shape of the full dose curve.

Sequence of Acetylcholinesterase (Homo sapiens) (P22303 whole entry, looked up): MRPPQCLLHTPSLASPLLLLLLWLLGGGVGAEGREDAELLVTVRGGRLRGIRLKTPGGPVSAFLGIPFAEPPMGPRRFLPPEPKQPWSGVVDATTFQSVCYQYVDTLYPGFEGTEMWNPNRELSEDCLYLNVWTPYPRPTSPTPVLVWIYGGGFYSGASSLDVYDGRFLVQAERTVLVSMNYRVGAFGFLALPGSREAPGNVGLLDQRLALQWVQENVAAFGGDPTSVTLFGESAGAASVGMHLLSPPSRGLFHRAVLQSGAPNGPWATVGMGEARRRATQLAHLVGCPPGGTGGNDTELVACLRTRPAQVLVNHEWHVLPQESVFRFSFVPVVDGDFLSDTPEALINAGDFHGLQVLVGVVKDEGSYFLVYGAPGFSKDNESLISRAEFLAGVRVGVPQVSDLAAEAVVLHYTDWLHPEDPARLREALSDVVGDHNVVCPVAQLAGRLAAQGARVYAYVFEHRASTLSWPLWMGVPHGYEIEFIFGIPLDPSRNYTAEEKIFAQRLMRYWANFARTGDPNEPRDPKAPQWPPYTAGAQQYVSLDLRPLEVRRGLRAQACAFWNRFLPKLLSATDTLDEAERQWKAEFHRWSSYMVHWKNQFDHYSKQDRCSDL
Sequence of Aromatase (Homo sapiens) (P11511 whole entry, looked up): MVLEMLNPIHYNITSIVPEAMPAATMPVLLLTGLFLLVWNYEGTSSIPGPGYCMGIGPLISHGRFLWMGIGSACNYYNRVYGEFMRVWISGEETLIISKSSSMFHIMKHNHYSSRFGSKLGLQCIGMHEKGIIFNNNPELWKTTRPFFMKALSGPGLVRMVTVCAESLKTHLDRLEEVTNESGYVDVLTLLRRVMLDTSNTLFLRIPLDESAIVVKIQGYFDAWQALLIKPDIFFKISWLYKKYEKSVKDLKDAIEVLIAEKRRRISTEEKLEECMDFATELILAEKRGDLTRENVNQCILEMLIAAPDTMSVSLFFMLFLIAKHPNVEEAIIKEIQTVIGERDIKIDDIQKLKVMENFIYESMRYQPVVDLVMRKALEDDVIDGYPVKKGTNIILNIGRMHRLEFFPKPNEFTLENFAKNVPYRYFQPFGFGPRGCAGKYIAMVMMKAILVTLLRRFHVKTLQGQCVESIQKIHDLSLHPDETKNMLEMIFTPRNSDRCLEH

`CCCCCCCCCCCCCC(=O)O[C@@H]1[C@@H](C)[C@@]2(O)[C@@H](C=C(CO)C[C@@]3(O)C(=O)C(C)=C[C@@H]23)C2C(C)(C)[C@@]21OC(C)=O` (stereo partly drawn): the Potency in assay [1] is 0.00872 µM (active). Also, the Potency entry in [2] was “inactive”.
In the case of `O=[N+]([O-])c1cc(O)c(O)c([N+](=O)[O-])c1`, the Potency entry in [1], in assay [2], in [3] and in assay [4] was “inactive” in each case.
Regarding `CC1(C(=O)O)C2CCC(O2)C1(C)C(=O)O` (stereo not drawn), the Potency result in assay [1] and in [2] was “inactive” throughout.
`CN1[C@@H]2CC[C@@H]1CC(OC(=O)C(CO)c1ccccc1)C2` (stereo partly drawn): the Potency result in assay [5] was “inactive”.
In the case of `NC(=Nc1ccccc1)Nc1ccccc1`, the Potency entry in [6], in assay [10], in assay [12], in assay [13] and in [14] was “inactive” each time. Also, the Potency was 23.7 µM (active) in assay [7]; 12.2 µM (active) in [8]; 63.3 µM (active) and inactive in assay [11]. In assay [9], the activity change, positive = activation was 17.6% (active).
